Laboratory results taken from PubChem BioAssay AID1159580 (chemical genetic matrix, 2015).
Hit rate of the full screen: of about 5,500 compounds, about 2,000 (36%) were called active. Inconclusive results (about 18%) are left out. Rule as the data show it: active = normalized growth mostly below about 0.91 (no sharp cut-off); inconclusive = no clear call, values can overlap the other calls; inactive = mostly above about 0.92. This is one part of the list.

Experiment: chemical genetic growth profiling, strain panel (AID 1159580);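 also: tested at 20 µM; growth read once vehicle control cultures reached saturation at 30 °C; 1 = growth at the plate median or of vehicle wells; lower values mean less growth of the strain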
Conditions: growth OD
[1] = S. cerevisiae deletion strains, locus YMR307W, strain GAS1, active compounds read low
[2] = S. cerevisiae deletion strains, locus YNL153C, strain GIM3, active compounds read low
[3] = S. cerevisiae deletion strains, locus YPL055C, strain LGE1, active compounds read low
[4] = S. cerevisiae deletion strains, locus YPL241C, strain CIN2, active compounds read low
[5] = S. cerevisiae deletion strains, locus YAL013W, strain DEP1, active compounds read low
[6] = S. cerevisiae deletion strains, locus YBR229C, strain ROT2, active compounds read low
[7] = S. cerevisiae deletion strains, locus YDL101C, strain DUN1, active compounds read low
[8] = S. cerevisiae deletion strains, locus YDL134C, strain PPH21, active compounds read low
[9] = S. cerevisiae deletion strains, locus YDR150W, strain NUM1, active compounds read low
[10] = S. cerevisiae deletion strains, locus YEL061C, strain CIN8, active compounds read low
[11] = S. cerevisiae deletion strains, locus YGR078C, strain PAC10, active compounds read low
[12] = S. cerevisiae deletion strains, locus YHR030C, strain SLT2, active compounds read low
[13] = S. cerevisiae deletion strains, locus YHR087W, strain rtc3, active compounds read low
[14] = S. cerevisiae deletion strains, locus YJL187C, strain SWE1, active compounds read low
[15] = S. cerevisiae deletion strains, locus YJR043C, strain POL32, active compounds read low
[16] = S. cerevisiae deletion strains, locus YJR075W, strain HOC1, active compounds read low
[17] = S. cerevisiae deletion strains, locus YLR039C, strain RIC1, active compounds read low
[18] = S. cerevisiae deletion strains, locus YLR058C, strain SHM2 (second series), active compounds read low
[19] = S. cerevisiae deletion strains, locus YLR085C, strain ARP6, active compounds read low
[20] = S. cerevisiae deletion strains, locus YLR262C, strain YPT6, active compounds read low
[21] = S. cerevisiae deletion strains, locus YML094W, strain GIM5, active compounds read low
[22] = S. cerevisiae deletion strains, locus YMR219W, strain ESC1, active compounds read low
[23] = S. cerevisiae deletion strains, locus YMR263W, strain SAP30, active compounds read low
[24] = S. cerevisiae deletion strains, locus YNL128W, strain TEP1, active compounds read low
[25] = S. cerevisiae deletion strains, locus YNL298W, strain CLA4 (second series), active compounds read low
[26] = S. cerevisiae deletion strains, locus YNL322C, strain KRE1, active compounds read low
[27] = S. cerevisiae deletion strains, locus YNR030W, strain Alg12, active compounds read low
[28] = S. cerevisiae deletion strains, locus YOL006C, strain TOP1, active compounds read low
[29] = S. cerevisiae deletion strains, locus YPR135W, strain CTF4, active compounds read low
[30] = S. cerevisiae deletion strains, locus YGR229C, strain SMI1, active compounds read low
[31] = S. cerevisiae deletion strains, locus YKL190W, strain CNB1, active compounds read low

Measured: normalized growth

N[C@@H](CCl)C(=O)O
inactive: S. cerevisiae deletion strains, locus YAL040C, strain CLN3, active compounds read low 0.98 | S. cerevisiae deletion strains, locus YDR363W, strain ESC2, active compounds read low 1.03 | S. cerevisiae deletion strains, locus YER002W, strain NOP16, active compounds read low 0.99 | [1] 0.993 | [2] 1.05 | S. cerevisiae deletion strains, locus YNL175C, strain NOP13, active compounds read low 1.01 | S. cerevisiae deletion strains, locus YNL197C, strain WHI3, active compounds read low 1.03 | S. cerevisiae deletion strains, locus YNL224C, strain SQS1, active compounds read low 0.996 | S. cerevisiae deletion strains, locus YOR083W, strain WHI5 (second series), active compounds read low 1.01 | [3] 1.02 | [4] 1

CC(=O)c1cc2ccccc2oc1=O
inactive: [5] 1.02 | [6] 1.01 | [7] 0.961 | [8] 1.02 | [9] 0.94 | [10] 1.01 | [11] 0.986 | [12] 1 | [13] 1.03 | [14] 0.999 | [15] 0.999 | [16] 0.988 | [17] 1.05 | [18] 1.01 | [19] 1.08 | [20] 1 | [21] 1.02 | [22] 0.993 | [23] 1.02 | [24] 1.01 | [2] 1.01 | [25] 1.07 | [26] 0.99 | [27] 1.05 | [28] 1.02 | [3] 1.13 | [4] 1.03 | [29] 0.984 | S. cerevisiae strains, strain wild type, active compounds read low 1.03

CC(=O)Nc1cc2ccccc2oc1=O
inactive: [5] 1 | [6] 1 | [7] 0.975 | [8] 1 | [9] 0.986 | [10] 1.02 | [11] 1.01 | [30] 0.997 | [12] 0.942 | [13] 0.988 | [15] 1.01 | [16] 0.997 | [31] 1 | [17] 1.06 | [18] 1.01 | [19] 1.01 | [20] 1.04 | [21] 0.997 | [22] 1 | [23] 0.996 | [1] 1.09 | [2] 0.984 | [25] 0.998 | [26] 1.01 | [27] 1 | [28] 0.958 | [3] 0.969 | [4] 0.985 | [29] 0.946

CC(=O)c1cc2cc(Br)ccc2oc1=O
active: [17] 0.618 | [20] 0.628
inactive: [5] 0.987 | [6] 0.967 | [7] 0.998 | [9] 0.994 | [10] 0.975 | [11] 0.976 | [30] 0.994 | [12] 0.818 | [13] 0.96 | [14] 0.97 | [15] 0.984 | [16] 0.948 | [31] 0.992 | [18] 0.964 | [19] 0.936 | [21] 0.999 | [22] 0.96 | [23] 1 | [24] 1.01 | [2] 0.994 | [25] 0.983 | [26] 0.964 | [27] 0.97 | [3] 1.02 | [4] 0.964 | [29] 0.717
